The list is not random: actives were taken first. Their share in the collection is about 4.1%.
LMP1 NFkB inh: EBV LMP1-driven NF-kappaB luciferase reporter inhibitors, primary screen, cell-based, luminescence, single point; LMP1-induced NF-kappaB luciferase reporter cells; inhibition, % at 12.5 µM; 350,000 compounds, 0.69% hits; AID 504558, 2011; in the data active means inhibition above about 41%
TWEAK Fn14 block: inhibitors of TWEAK-Fn14 signaling, primary screen, luciferase reporter cells, uHTS | TWEAK-stimulated Fn14 reporter cells, luciferase luminescence, 8 h | inhibition, % at 10 µM | 360,000 compounds, 2% hits | AID 1159606, 2016; in the data active means inhibition above about 50%
Peg3 prom inh: Peg3 promoter-driven luciferase inhibitors, primary screen, cell-based, HeLa, luciferase luminescence; 360,000 compounds, 1.7% hits; AID 588405, 2011; HeLa PEG-Prom luciferase reporter, overnight; inhibition, % at 20 µM;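 active means inhibition of at least 50% at 20 µM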
Shn3 inh set2: reduction of Shn3 3'UTR firefly luciferase signal, primary screen, Schnurri-3 inhibitor project, cell-based, Clone20 osteoblasts, set 2 | 360,000 compounds, 0.52% hits | Clone20 osteoblast Shn3 3'UTR firefly luciferase, 24 h | inhibition, % at 12.5 µM;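 active means mean inhibition of at least 75% with every replicate also reaching 75%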
TROY signal inh: inhibitors of TROY-driven NF-kB signaling, primary screen, Q293 LMP1-TROYcd cells, NF-kB luciferase, uHTS | Q293 LMP1-TROYcd NF-kB luciferase reporter, 4 h | 360,000 compounds, 0.98% hits | inhibition, % at 10 µM | AID 1347056, 2019;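 active means compounds whose plate-normalised and pattern-corrected inhibition of the luciferase reporter signal at the single screening dose is 50% or more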
TRPM1 prom inh: inhibitors of MITF-dependent TRPM1 promoter reporter, primary screen, cell-based, SK-MEL-5, single point, luciferase; SK-MEL-5 TRPM1 promoter luciferase, 24 h; inhibition, % at 12.5 µM; 330,000 compounds, 0.83% hits; AID 488899, 2010;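 active means mean inhibition across replicates of 60% or more, whatever share of single replicates reaches that level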
Numbers stand for hits.

For CCc1ccc2c(c1)NC(=O)C2(C)Cc1ccccc1 (stereo not drawn) the results were TWEAK Fn14 block inactive, Peg3 prom inh inactive, Shn3 inh set2 inactive and TROY signal inh inactive.
Cc1ccc(NC(=S)N(CCCN2CCCC2)Cc2cccn2Cc2ccc(Cl)cc2)cc1C was read as LMP1 NFkB inh inactive, TWEAK Fn14 block inactive, Peg3 prom inh 102, Shn3 inh set2 inactive, TROY signal inh inactive and TRPM1 prom inh inactive.
`CCOC(=O)c1c2ccccc2[n+]([O-])n1CCO` gave LMP1 NFkB inh inactive, TWEAK Fn14 block inactive, Peg3 prom inh inactive, Shn3 inh set2 inactive, TROY signal inh inactive and TRPM1 prom inh inactive.
O=C(NCCCn1ccnc1)/C(=C\c1ccc(Br)cc1)NC(=O)c1ccccc1 was read as LMP1 NFkB inh inactive, TWEAK Fn14 block inactive, Peg3 prom inh inactive, Shn3 inh set2 inactive, TROY signal inh inactive and TRPM1 prom inh inactive.
For CCN(CC(=O)Nc1c(F)cccc1F)C(=O)c1ccc2c(c1)OCO2 the results were LMP1 NFkB inh inactive, TWEAK Fn14 block inactive, Peg3 prom inh inactive, Shn3 inh set2 inactive, TROY signal inh inactive and TRPM1 prom inh inactive.
Screening COc1ccc(NC(=O)c2cccc(S(=O)(=O)Nc3ccc(Br)cc3)c2)cn1 returned LMP1 NFkB inh inactive, TWEAK Fn14 block 64, Peg3 prom inh inactive, Shn3 inh set2 inactive, TROY signal inh inactive and TRPM1 prom inh inactive.
Screening CCCN1CCC(=O)N([C@H](CSc2ccc(C)cc2)CC(C)C)CC1 returned LMP1 NFkB inh inactive, TWEAK Fn14 block inactive, Peg3 prom inh inactive, Shn3 inh set2 inactive, TROY signal inh 61.2 and TRPM1 prom inh inactive.
CCN(CC)c1ccc2c(C)c(Cl)c(=O)oc2c1 was read as LMP1 NFkB inh inactive, TWEAK Fn14 block inactive, Peg3 prom inh inactive, Shn3 inh set2 inactive, TROY signal inh inactive and TRPM1 prom inh inactive.
Clc1ccc(-c2csc3ncnc(N4CCc5ccccc5C4)c23)cc1 was read as LMP1 NFkB inh inactive, TWEAK Fn14 block 78, Peg3 prom inh inactive, Shn3 inh set2 inactive, TROY signal inh 55 and TRPM1 prom inh inactive.
Screening Cc1oc(-c2ccc3c(c2)OCCO3)cc1C(=O)NCC(=O)O returned LMP1 NFkB inh inactive, TWEAK Fn14 block inactive, Peg3 prom inh inactive, Shn3 inh set2 inactive, TROY signal inh inactive and TRPM1 prom inh inactive.
Screening CCCCCCCc1nc2sc3c(c2c(=O)n1N)CC(C)(C)OC3 returned LMP1 NFkB inh inactive, TWEAK Fn14 block inactive, Peg3 prom inh inactive, Shn3 inh set2 inactive, TROY signal inh inactive and TRPM1 prom inh inactive.
`O=C1c2ccccc2-c2nnc(-c3ccccc3)cc21` gave LMP1 NFkB inh inactive, TWEAK Fn14 block 72, Peg3 prom inh inactive, Shn3 inh set2 inactive, TROY signal inh inactive and TRPM1 prom inh inactive.
c1ccc2nc(-c3ccncc3)ccc2c1 was read as LMP1 NFkB inh inactive, TWEAK Fn14 block inactive, Peg3 prom inh inactive, Shn3 inh set2 inactive, TROY signal inh inactive and TRPM1 prom inh inactive.
`C=CCNc1ncnc2c1cnn2-c1ccc(OC)cc1` gave LMP1 NFkB inh inactive, TWEAK Fn14 block inactive, Peg3 prom inh inactive, Shn3 inh set2 inactive, TROY signal inh inactive and TRPM1 prom inh inactive.
For Cc1ccc(-n2nc(C)c3cc(C(=O)O)sc32)cc1 the results were LMP1 NFkB inh inactive, TWEAK Fn14 block 86, Peg3 prom inh inactive, Shn3 inh set2 inactive and TRPM1 prom inh inactive.
Screening CN(C)c1ccc(NC2=C(Cl)C(=O)c3ccccc3C2=O)cc1 returned LMP1 NFkB inh inactive, TWEAK Fn14 block 102, Peg3 prom inh 100, Shn3 inh set2 98, TROY signal inh inactive and TRPM1 prom inh 102.
`Cc1cc(C)c2nc(N3CCC(C(=O)NCCCN4CCCCC4)CC3)sc2c1` gave LMP1 NFkB inh inactive, TWEAK Fn14 block inactive, Peg3 prom inh 70, Shn3 inh set2 inactive, TROY signal inh inactive and TRPM1 prom inh 69.
For Cn1nc(-c2ccccn2)nc2c(=O)n(C)c(=O)nc1-2 the results were LMP1 NFkB inh inactive, TWEAK Fn14 block 102.2, Peg3 prom inh 104.6, Shn3 inh set2 97.6, TROY signal inh 57.0 and TRPM1 prom inh 103.8.

Assay outcomes (PubChem)
